Compounds with a hit are over-represented: about 9.4% of the library has one in this group of screens.
ELG1 DNA repair: blocks ELG1-dependent DNA repair in HEK293T cells. HEK293T ELG1-luciferase reporter, luminescence, 16 h; DNA damage induced by 5-fluorouridine. Potency, µM (top dose mostly 46.1 µM), for inactives: at the highest dose activity change, negative = inhibition, hits mostly inhibitors. 330,000 compounds, 2.3% hits; further: on the % scale 0 is the no-effect control and ±100 the full control effect; nearly all actives have a fitted effect of over 55% in size
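Reporter activity after DNA damage by 5-fluorouridine is monitored. Compound-treated cells incubate 16 hr at 37 °C, then ONE-Glo is added for 30 min before luminescence reading.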
Rab9 prom act: Rab9 promoter activation. AID 485297. 320,000 compounds, 2.8% hits. Potency, µM (highest dose often 9.22 µM), for inactives: top-dose activation, negative = inhibition, usual class: activators. Huh7 Rab9 promoter-luciferase reporter, luminescence, 24 h; further: % of control where 0% means no effect; nearly all actives have a fitted effect of over 60% in size
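Rab9 promoter-driven luciferase in stably transfected Huh7 cells; 1500 cells/well rested 2 h, exposed to compound in DMSO for 24 h at 37 °C, 5% CO2. Luminescence read 10 min after adding luciferase reagent at ambient temperature.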
SMN2 splice up: SMN2 splice variant enhancement | AID 1458 | HEK293 SMN2-luciferase splicing reporter, luminescence, 30-36 h | Potency, µM (top dose mostly 46.1 µM), inactives show at the top dose activity change, positive = activation, most hits filed as activators | 210,000 compounds, 2.8% hits; further: % of control where 0% means no effect; nearly all actives have a fitted effect of over 55% in size
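HEK293 cells carry an SMN2 […]–luciferase reporter in which exon 7 inclusion puts luciferase in frame. Cells were plated 10-12 h before compound addition, then incubated 30-36 h at 37C. ONE-Glo luminescence was read; sodium butyrate at 4.5 mM final served as control.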
ELG1 genotox: genotoxicity induction in ELG1-luciferase HEK293T cells; 330,000 compounds, 1.3% hits; HEK293T ELG1-luciferase reporter, luminescence, 16 h; Potency, µM (highest dose often 46 µM), inactives show at the highest dose activity change, positive = activation, actives largely listed as activators; further: % of control where 0% means no effect; nearly all actives have a fitted effect of over 60% in size
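Genotoxicity was scored as increased ELG1-luciferase reporter signal, measured by ONE-Glo luminescence (30 min, room temperature). Compound or vehicle exposure of the HEK293T reporter cells lasted 16 hr at 37°C.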
NPC1 promoter act: NPC1 promoter activation | Huh7 NPC1 promoter luciferase reporter, 24 h | Potency, µM (top dose mostly 9.22 µM), for the others: at the highest dose activation, usual class: activators | 320,000 compounds, 2.4% hits; further: % of control where 0% means no effect; nearly all actives have a fitted effect of over 60% in size
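In 1536-well qHTS, Huh7 cells harboring an NPC1 promoter–luciferase construct received compound for 24 h; activation was quantified by luminescence following luciferase reagent addition.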
FLuc counter: inhibits or activates purified firefly luciferase, miR-21 counter-screen; purified FLuc, Km substrates, luminescence inhibition; Potency, µM (top dose mostly 57.5 µM), for the others: at the top dose activity change, negative = inhibition, hits mostly inhibitors; 360,000 compounds, 6.9% hits;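 further: plate controls were vehicle for no effect and reference inhibitor for full effect; nearly all actives have a fitted effect of over 55% in size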
Target sequence (P08659 whole entry, looked up): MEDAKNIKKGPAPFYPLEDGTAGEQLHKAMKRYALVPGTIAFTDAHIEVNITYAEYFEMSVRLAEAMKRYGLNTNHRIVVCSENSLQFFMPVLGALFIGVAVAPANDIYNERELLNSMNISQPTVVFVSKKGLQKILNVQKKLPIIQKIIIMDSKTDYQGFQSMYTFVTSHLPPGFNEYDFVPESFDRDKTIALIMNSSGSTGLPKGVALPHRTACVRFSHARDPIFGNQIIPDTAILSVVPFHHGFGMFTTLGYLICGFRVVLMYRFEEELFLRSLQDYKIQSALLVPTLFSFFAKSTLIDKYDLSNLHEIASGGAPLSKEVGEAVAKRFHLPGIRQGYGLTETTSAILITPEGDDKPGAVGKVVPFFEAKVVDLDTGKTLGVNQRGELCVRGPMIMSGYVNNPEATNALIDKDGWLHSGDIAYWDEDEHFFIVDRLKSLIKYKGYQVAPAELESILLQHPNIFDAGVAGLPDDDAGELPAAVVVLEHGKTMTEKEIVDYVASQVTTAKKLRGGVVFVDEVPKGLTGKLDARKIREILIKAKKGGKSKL
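Biochemical qHTS of compounds, final roughly 60 µM downward over six points, against 10 nM purified firefly luciferase using Km concentrations of substrates (10 uM D-luciferin, 10 uM ATP) in Tris acetate pH 7.5 buffer; luminescence output.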
Starred values were filed as active, the others as inactive; u = inconclusive; x = no result shown; ! = not active in a repeat; [ ] = another dose, or the depositor's remark. The call rests on the fitted dose curve; in most records, active means well fitted curve in the direction sought with a large enough effect; inconclusive means small, poorly fitted or top-dose-only effect, or another doubt; inactive means no such curve, though single readings can be large; an effect the other way counts as inactive or inconclusive. Potency means the concentration at half of the fitted maximal effect.

SMILES | ELG1 DNA repair | Rab9 prom act | SMN2 splice up | ELG1 genotox | NPC1 promoter act | FLuc counter
O=C(/C(C=Nc1ccc(F)cc1)=C(/O)c1ccco1)C(F)(F)F | u | 24% | u | 7.3µM* | 2% | 8.5µM*
O=C(NCc1ccccc1)C(c1ccccc1)N(Cc1ccc2c(c1)OCO2)C(=O)Cc1cccs1 (stereo not drawn) | 16µM* | -2% | -17% | -11% | -2% | -11%
Cc1cc(C)c(NC(=O)COc2ccccc2C(=O)Nc2ccc3c(c2)oc2ccccc23)c(C)c1 | 1% | 0% | -4% | 13% | -4% | 13µM*
COc1ccccc1NC(=O)c1ccccc1NC(=O)c1ccccn1 | -15% | 0% | x | -3% | -1% | -11%
COc1cccc(/C=C/C(=O)Nc2ccc(OC)nc2)c1 | 18% | 25% | 1%[1.84 µM] | 6% | 27% | 11µM*
COC(=O)c1sc(S(=O)(=O)NCC(=O)O)c(C(=O)OC)c1C | 3% | u | 9% | 2% | -1% | -8%
O=S(=O)(c1ccc2c(c1)C(=NO)c1cc(S(=O)(=O)N3CCCCC3)ccc1-2)N1CCCCC1 | u | -45% | -86% | -6% | -40% | 11%
NC(Cc1cc(I)c(Oc2cc(I)c(O)c(I)c2)c(I)c1)C(=O)O (stereo not drawn) | x | x | 1% | x | x | x
CCOC(=O)C(=CNc1cc(C)nn1-c1ccc(Cl)cc1)C(=O)OCC | u | -5% | -1% | -6% | -4% | 13%
CC(C)c1ccc(Nc2ncccc2C(=O)O)cc1 | u | 0.4µM* | 16µM* | u | 0.63µM* | 2.7µM*
O=C(Nc1ccccc1)N1CC=C(c2ccccc2)CC1 | u | 1.6µM* | 13µM* | 2.6µM* | 2.2µM* | 4.8µM*
Cc1ccccc1-c1nc(-c2cccnc2)no1 | u | u | u | u | u | 11µM*
Cc1ccc(NC(=O)NCc2c(-n3cccc3)sc3c2CCCC3)c(Cl)c1 | x | x | x | x | x | -13%
O=C(COc1ccc2ccccc2c1)Nc1cccc(C(=O)Nc2ccccc2C(=O)O)c1 | u | -3% | -8%[1.84 µM] | 1% | -1% | 24µM*
O=C(Nc1ccc(C(F)(F)F)cc1)C1CCCN1S(=O)(=O)c1cccc2cccnc12 (stereo not drawn) | 21µM* | -6% | -33% | -9% | 0% | -5%
CCOc1ccc(-c2cnc3ccccc3n2)cc1 | u | 4% | x | 0.52µM* | u | 0.17µM*
COc1cc(OC)cc(-c2cc3nc(C)cc(N4CCN(C(=O)c5ccco5)CC4)n3n2)c1 | u | -2% | -13% | 3% | 0% | -6%
Cc1nc(S(=O)(=O)N2CCN(c3cccc(Cl)c3)CC2)cn1C | x | x | x | x | x | -1%
CCOC(=O)c1ccc(NC(=O)c2nc[nH]c2C(=O)NCCCCCNC(=O)OC(C)(C)C)cc1 | 16µM* | -3% | x | -15% | -2% | -16%
CC(=O)c1cccc(NC(=O)c2cccc3ccccc23)c1 | 20% | 4% | x | 0%[9.26 µM] | 2% | u
COCCn1c(C)c(C)c2c(NCCc3ccccc3)ncnc21 | u | 0.5µM* | x | u | 0.35µM* | 0.85µM*
O=C(COC(=O)/C=C/c1ccc2c(c1)OCO2)Nc1ccccc1 | 20% | 4% | 0% | 6% | -10% | 21µM*
COc1cccc(/C=N/NC(=O)c2cc3c(OC)cccc3[nH]2)c1O | u | -36% | -109% | -2% | -27% | -19%
N/N=C1/c2ccccc2N[C@H]1OC(=O)Nc1cccc(Cl)c1 | x | x | -8%[9.22 µM] | x | x | x
N/C(=N\OC(=O)/C=C/c1ccccc1Cl)c1ccccn1 | u | 0.28µM* | u | u | 0.5µM* | 0.6µM*
SMILES | ELG1 DNA repair | Rab9 prom act | SMN2 splice up | ELG1 genotox | NPC1 promoter act | FLuc counter
COc1ccc(C(=O)O/N=C(\N)c2ccccc2)c(OC)c1 | u | u | 3.2µM* | u | 3.2µM* | 1.7µM*
Cc1cc(C)n(-c2ccc(Cl)c(C(=O)O)c2)n1 | 13% | -7% | x | 10% | -2% | 19µM*
O=C(NCCCn1ccnc1)c1cc(-c2cccs2)on1 | u | 3.2µM* | -2% | u | u | u
CCOC(=O)/C=C/C(=O)Nc1ccc(-c2nnc3n2CCCCC3)cc1 | 0% | 1%[1.84 µM] | x | 1% | 2% | 0%
O=C(Cc1ccc(F)cc1)OCN1C(=O)c2ccccc2C1=O | u | 16% | x | -13% | -1% | 2%
Cc1nn(-c2ccccc2)c2c1C(c1ccc(F)cc1F)C(C#N)=C(N)O2 (stereo not drawn) | 1% | -1% | 20% | -3% | 1% | -2%
OC(CNc1ncnc2sccc12)c1ccccc1 (stereo not drawn) | u | 1% | x | 8% | u | 17µM*
Cc1cccnc1NC(=S)NC(=O)c1cccs1 | u | 3.5µM* | 3.2µM* | u | u | 13µM*
Cc1cc(N2CCN(C3CCCC3)CC2)n2ncc(-c3ccccc3)c2n1 | u | 7% | -4% | u | 26% | u
c1ccc(-c2nc3ccccn3c2NCc2ccc3c(c2)OCO3)cc1 | -1% | 18% | -35% | 2% | 6% | u
O=C(COC(=O)c1cccc(-n2cnnn2)c1)c1ccc(F)cc1 | u | 2.8µM* | x | u | 3.2µM* | 17µM*
IC(I)I | x | x | 5% | x | x | x
Cc1cccc(NC(=O)c2cnn(-c3ccccc3)c2-n2cccc2)c1C | x | x | 8% | x | x | -17%
COc1cc(C=O)c([N+](=O)[O-])cc1OC | x | x | -14% | x | x | x
O=C(Nc1cccc(-c2nc3ccccc3o2)c1)C(F)(F)F | x | x | 2% | x | x | u
C/C(=N/NC(=O)c1cnccn1)c1ccncc1 | u | 16% | 2% | 4% | 0% | -4%
Cc1ccc2c(c1)C(c1ccc(F)cc1)N(C(=O)COc1ccc(Cl)cc1Cl)CC(=O)N2 (stereo not drawn) | x | x | -2% | x | x | -1%
COc1ccccc1N1CCN(S(=O)(=O)CCNC(=O)COc2ccc(C(C)C)cc2)CC1 | x | x | x | x | x | 24µM*

High-throughput results from PubChem BioAssay.
